Key:
Conditions in all cases: concentration: 1 μM, replicates: in singlicate; n = 1
[1] = system: MTOR
[2] = system: MUSK
[3] = system: MYLK2
[4] = system: MYLK4
[5] = system: MYLK
[6] = system: MYO3A
[7] = system: MYO3B
[8] = system: T1, NDR1
T1 construct: gene STK38

[9] = system: NDR2
[10] = system: NEK10
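Further: KINOMEscan kinase panel screen.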

Structure (SMILES)	%Inh [1] [%]	%Inh [2] [%]	%Inh [3] [%]	%Inh [4] [%]	%Inh [5] [%]	%Inh [6] [%]	%Inh [7] [%]	%Inh [8] [%]	%Inh [9] [%]	%Inh [10] [%]
CNc1nccc(-c2ccc3c(N)n[nH]c3c2)n1 [GSK2206003]	11	3	60	97.1	68	53	0	24	9	29
Cc1ccc(O)cc1Nc1ccnc2ccc(C(C)(C)C)cc12 [GW856805]	0	27	5	13	25	13	6	18	23	27
O=C1NC(=O)C(c2ccccc2Cl)=C1Nc1cccc(Cl)c1 [SB-342409]	4	8	11	3	9	0	3	1	0	51
COc1cc(Nc2nccc(N3CCC(NC(=O)Nc4ccc5c(c4)OCO5)C3)n2)cc(OC)c1OC (stereo not shown) [GSK1379766]	26	19	10	1	21	18	0	0	9	34
Cc1cc(-c2c(-c3ccc(F)cc3)ncn2CCCN2CCOCC2)nc(N)n1 [SB-222517]	0	14	1	14	17	17	30	43	14	16
CN(c1ccc2c(c1)nc(NCc1ccccc1)n2C)c1ccnc(Nc2ccc(CS(C)(=O)=O)cc2)n1.Cl [GW811603]	10	36	26	0	8	5	19	8	0	17
COc1cccc(CC(=O)N2CCc3cc(-c4cn(C)c5ncnc(N)c45)ccc32)c1 [GSK2608899]	8	27	64	7	20	38	18	22	0	7
CN(c1ccc(NC(=O)Nc2cccc(Cl)c2)cc1)c1ccnc(N)n1.Cl [GW830707]	13	72	0	6	0	3	36	10	25	1
Fc1cc(Cl)ccc1Nc1ccnc2cc(-c3ccc(CN4CCSCC4)o3)ccc12 [GW560106]	6	0	13	0	38	38	0	12	31	15
Cc1ccc(Nc2ccnc(Nc3ccc(C)c(F)c3)n2)cc1O.Cl [GW582868]	15	12	0	29	9	2	0	0	0	0
CCNC(=O)/C=C/c1n[nH]c2cc(Sc3ccccc3C(=O)NC)ccc12	14	32	3	20	11	8	0	25	18	24
Cc1ccc(O)cc1Nc1ccnc2cc(-c3ccc(CN4CCCCC4)o3)ccc12 [GW557777]	0	3	0	2	9	4	0	0	4	0
Cc1ccccc1CC(=O)N1CCc2cc(-c3cn(C)c4ncnc(N)c34)ccc21 [GSK2603346]	30	5	85	0	9	100	0	0	0	0
Nc1ncnc2scc(-c3ccc(NC(=O)Cc4cc(F)ccc4F)cc3)c12.O=C(O)C(F)(F)F [SB-731254-M]	0	2	38	72	8	29	0	12	25	0
CC(C)c1nc(-c2ccc(F)c(NS(=O)(=O)c3c(F)cccc3F)c2)c(-c2ccnc(Nc3ccc(N4CCOCC4)nc3)n2)s1 [GSK1804250]	32	8	2	1	7	51	54	23	0	7
CC(C)c1nc(-c2cccc(NS(=O)(=O)c3c(F)cccc3F)c2)c(-c2ccnc(Nc3ccc(N4CCOCC4)nc3)n2)s1.Cl [GSK1723980]	7	0	0	0	6	25	47	32	0	9
COc1cccc(C2=C(Nc3cccc(O)c3)C(=O)NC2=O)c1 [SB-390771]	38	0	0	6	27	17	0	18	0	67
O=C(Nc1n[nH]c2nc(-c3cccc(O)c3)ccc12)C1CC1 [SB-711805]	0	0	97.2	13	98.4	18	0	0	0	0
COC(=O)Nc1nc2ccc(Oc3ccc(NC(=O)Nc4cc(C(F)(F)F)ccc4F)cc3)cc2[nH]1.Cl [GW654607]	34	99.6	33	0	10	0	0	29	0	21
Cc1cccc(Nc2nc(N[C@H]3CCCC[C@H]3N)ncc2C(N)=O)c1.Cl [GSK986310]	0	27	7	93.8	29	8	0	27	0	71
COC(=O)Nc1nc2cc(Oc3ccc(NC(=O)Nc4cccc(SC)c4)cc3)ccc2[nH]1.Cl [GW697999]	28	98.9	2	0	11	25	0	11	0	7
CSc1ccc(NC2=C(c3ccc(Cl)cc3)C(=O)NC2=O)cc1 [SB-317658]	0	34	10	24	0	18	20	9	9	14

From PMC5540273 (PLoS ONE, 2017)
